Reference: PubChem BioAssay (NCATS)
Results filed as inconclusive are left out. Where a call stands in place of a potency, no number is given. Unmarked numbers belong to inactive results. The source made the active and inactive calls. Calls follow the shape of the dose curve; as a rule, active = well fitted curve in the direction sought with a large enough effect; inconclusive = small, poorly fitted or top-dose-only effect, or another doubt; inactive = no such curve, though single readings can be large; an effect the other way counts as inactive or inconclusive.

How the values were obtained:
[1] = Viability qHTS for spleen associated tyrosine kinase inhibitor (SYKi) naive MV4-11 cells (AID 1963823); conditions: MV4-11 AML viability, CellTiter-Glo luminescence, 72 h; series mostly up to 45 µM; also: nearly all actives have a fitted effect of over 40% in size
Method in brief: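 Luminescence from CellTiter-Glo, developed 10 min at room temperature, gave viability of MV4-11 cells never exposed to SYK inhibitor. Cells (500/well) had been incubated with compounds for 72 hr under standard culture conditions.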

[2] = Viability qHTS for spleen associated tyrosine kinase inhibitor (SYKi) drug resistant MV4-11 cells (AID 1963824); conditions: SYKi-resistant MV4-11 viability, CellTiter-Glo, 72 h; series mostly up to 45 µM; also: nearly all actives have a fitted effect of over 35% in size
Method in brief: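 SYK-inhibitor-resistant MV4-11 AML cells were seeded at 500 per well onto compound and cultured 72 hours (37 °C, 5% CO2). CellTiter-Glo was then added, and after 10 min at room temperature, luminescence gave viability.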

[3] = Cellular viability qHTS for adrenocortical cancer (ACC) cell line SW-13 (AID 1963989); conditions: SW-13 ACC cells viability, CellTiter-Glo, 48 h; activity (max response): active compounds read low; also: nearly all actives have a fitted effect of over 65% in size;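 as to activity (max response): cells grown in serum-free medium with ITS supplement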
Method in brief: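 Here, serum-free SW-13 cultures were dosed up to 46 uM. Following 48 h, ATP-dependent luminescence (CellTiter-Glo) reported viable cells, and logistic modeling produced IC50 values.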

[4] = Cellular viability qHTS for adrenocortical cancer (ACC) cell line NCI-H295R (AID 1963990); conditions: CellTiter-Glo ATP luminescence, 48 h; series mostly up to 46.1 µM; also: nearly all actives have a fitted effect of over 60% in size
Method in brief: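 Viability of NCI-H295R after 48 h of treatment (final up to 46 uM) measured through cellular ATP luminescence.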
Potency is read from the fitted curve at half-maximal effect.

| Compound | Potency [1] | Potency [2] | activity (max response) [3] [%] | Potency [4] | Potency [3] |
| --- | --- | --- | --- | --- | --- |
| CC1=C(C/C=C(\C)CCC[C@H](C)CCC[C@H](C)CCCC(C)C)C(=O)c2ccccc2C1=O | inactive | inactive | 12.7 | inactive | – |
| Cc1ccc(C(=O)C(=O)O)cc1C | inactive | inactive | 1.9 | inactive | – |
| NS(=O)(=O)c1cc2c(cc1Cl)NC(C1CC3C=CC1C3)NS2(=O)=O (centres undefined) | inactive | inactive | -7.72 | inactive | – |
| COc1cc2c(cc1O)CCN[C@]21CS[C@@H]2c3c(OC(C)=O)c(C)c4c(c3[C@H](COC1=O)N1[C@@H]2[C@H]2c3c(cc(C)c(OC)c3O)C[C@@H]([C@@H]1O)N2C)OCO4 | 0.0014 µM (active) | 0.0015 µM (active) | – | 0.0094 µM (active) | 0.0038 µM (active) |
| COC(=O)/C=C/C(=O)N(O)CCCCNCc1ccc(COC(=O)Nc2cccc3ccccc23)cc1 | 7.31 µM (active) | 6.51 µM (active) | -10.5 | inactive | – |
| CC(=O)N[C@H]1CSSC[C@@H](C(N)=O)NC(=O)[C@H](C(C)C)NC(=O)[C@H](C)NC(=O)[C@H](Cc2cnc[nH]2)NC1=O | inactive | inactive | -0.986 | inactive | – |
| c1ccc2[nH]ccc2c1 | inactive | inactive | 10.5 | inactive | – |
| Cc1noc(C)c1-c1ccc(-c2cc(C(N)=O)c(NC(N)=O)s2)c(O[C@H]2CCNC2)c1 | 2.31 µM (active) | 3.26 µM (active) | -22.5 | inactive | – |
| COc1ccc(S(=O)(=O)N(CCO)c2ccccc2CN(C)C/C=C/c2ccc(Cl)cc2)cc1 | 4.68 µM (active) | 4.68 µM (active) | – | 12.6 µM (active) | 10 µM (active) |
| CCCOc1ccn2c(C(C)=O)cc(-c3ccccc3S(C)(=O)=O)c2c1 | 20.9 µM (active) | 14.8 µM (active) | 0.517 | inactive | – |
| CC(=O)OCC1=C(C(=O)O)N2C(=O)[C@@H](NC(=O)Cc3cccs3)[C@H]2SC1 | inactive | inactive | 10.2 | inactive | – |
| CCn1ccnc1CC1COc2ccccc2O1 (centres undefined) | inactive | inactive | 8.12 | inactive | – |
| Cc1c(F)cc(C(=O)NC2CC2)cc1-c1ccc(C(=O)NCC(C)(C)C)cn1 | 0.164 µM (active) | 0.461 µM (active) | 1.4 | inactive | – |
| O=c1c(-c2ccc(O)cc2)coc2c([C@@H]3O[C@H](CO)[C@@H](O)[C@H](O)[C@H]3O)c(O)ccc12 | inactive | inactive | 3.16 | inactive | – |
| COc1cc(C(=S)N2CCOCC2)cc(OC)c1OC | inactive | inactive | 1.86 | inactive | – |
| C[C@H](O)C(=O)Nc1c(I)c(C(=O)NC(CO)CO)c(I)c(C(=O)NC(CO)CO)c1I | inactive | inactive | 10.3 | inactive | – |
